Screening results as filed in PubChem.
MCF10A rereplic: A quantitative high throughput screen for small molecules that induce DNA re-replication in MCF 10a normal breast cells; MCF 10A DNA re-replication, Hoechst nuclear intensity, 48 h; Potency, µM (highest dose often 46.1 µM), inactives show at the top dose activity, positive = re-replication, most hits filed as activators; 350,000 tested, 2.9% active; further: % of control where 0% means no effect; nearly all actives have a fitted effect of over 50% in size
KB-3-1 cytotox: qHTS assay for MDR1-selective chemotherapeutics: Primary screen using the parental adenocarcinoma cell KB-3-1; Potency, µM (highest dose often 46.1 µM), most hits filed as cytotoxic; KB-3-1 viability, CellTiter-Glo ATP luminescence, 72 h; 400,000 tested, 1.4% active; further: on the % scale 0 is the no-effect control and ±100 the full control effect; nearly all actives have a fitted effect of over 60% in size
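Here the drug-naive KB-3-1 line serves as comparator for MDR sub-line selectivity; cells received compound titrations, 72 h at 37 °C, then CellTiter-Glo readout.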
ELG1 DNA repair: qHTS screen for small molecules that inhibit ELG1-dependent DNA repair in human embryonic kidney (HEK293T) cells expressing luciferase-tagged ELG1 | AID 504467, 2011 | HEK293T ELG1-luciferase reporter, luminescence, 16 h; DNA damage induced by 5-fluorouridine | Potency, µM (top dose mostly 46.1 µM), for the others: top-dose activity change, negative = inhibition, actives largely listed as inhibitors | 330,000 tested, 2.3% active; further: on the % scale 0 is the no-effect control and ±100 the full control effect; nearly all actives have a fitted effect of over 55% in size
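Luminescence from the luciferase reporter, measured 30 min after ONE-Glo reagent at room temperature, was the read-out. Beforehand, 2,000 cells per well were exposed for 16 hr at 37 °C to 5-fluorouridine together with compound or vehicle.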
KB-V1 MDR tox: qHTS assay for MDR1-selective chemotherapeutics: Primary screen using the drug-selected MDR subline cells KB-V1. KB-V1 MDR cells viability, CellTiter-Glo, 72 h. Potency, µM (series often up to 46.1 µM), hits mostly cytotoxic. 400,000 tested, 3.4% active; further: on the % scale 0 is the no-effect control and ±100 the full control effect; nearly all actives have a fitted effect of over 60% in size
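Cytotoxicity via CellTiter-Glo luminescence after 72 h compound exposure at 37 degrees C. Cells: drug-selected KB-V1 line, DMEM phenol-red free plus 10% FBS. Compounds tested at multiple concentrations; normalized data fitted to concentration-effect curves.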
SW480 rereplic: A quantitative high throughput screen for small molecules that induce DNA re-replication in SW480 colon adenocarcinoma cells; SW480 DNA re-replication, Hoechst DNA content imaging, 48 h; AID 624297, 2012; Potency, µM (titrated, usually from 46.1 µM), for the others: at the top dose re-replication activation, usual class: activators; 340,000 tested, 1.8% active; further: % of control where 0% means no effect; nearly all actives have a fitted effect of over 55% in size
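Per well, 250 cells were exposed to pinned compound for 48 hr. Nuclear DNA was visualised with Hoechst (40 min, 37 C) and total object intensity recorded by fluorescence scanning.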
The depositor's hits bear a star; i = inactive; u = inconclusive; x = no result given; ! = not active in a repeat; [ ] = dose if it differs, or a comment. Only some compounds are listed: those with a hit (about 8.1% of all), similar ones and a draw of the others. The call rests on the fitted dose curve; in most records, active means well fitted curve in the direction sought with a large enough effect; inconclusive means small, poorly fitted or top-dose-only effect, or another doubt; inactive means no such curve, though single readings can be large; an effect the other way counts as inactive or inconclusive. Potency means the concentration at half of the fitted maximal effect.

SMILES	MCF10A rereplic	KB-3-1 cytotox	ELG1 DNA repair	KB-V1 MDR tox	SW480 rereplic
COc1ccc([N+](=O)[O-])cc1NC(=O)C(C)NNC(=O)c1cccc([N+](=O)[O-])c1 (stereo not given)	11%	i	u	18µM*	-4%
CCC1CCCCN1CCCNC(=O)c1ccc2c(c1)N(Cc1cccc(C)c1)C(=O)c1ccccc1S2(=O)=O (stereo not given)	x	i	x	i	x
O=C(O)c1ccc2c(c1)C1C=CCC1C(c1cc3c(cc1Br)OCO3)N2 (stereo not given)	u	i	4%	i	-18%
COc1cccc(NC(CNS(=O)(=O)c2ccc(C)cc2)c2ccccc2)c1 (stereo not given)	x	u	x	18µM*	x
CN(c1ccccc1)S(=O)(=O)c1cccc(C(=O)Nc2ccc(N3CCOCC3)cc2)c1	u	i	18µM*	i	5%
CCCC(=O)N1CCC1(C)C(=O)Nc1ccc2scnc2c1 (stereo not given)	x	i	x	i	x
CN1CCCN(C(=O)Cc2c(Cl)cccc2Cl)c2nc3ccccc3nc21	u	i	-22%	i	16µM*
Cc1ccc2nc(-c3ccc(NS(C)(=O)=O)cc3)cc(-c3ccccc3)c2c1	u	i	u	i	29%
O=C(COC(=O)C1COc2ccccc2O1)c1ccccc1 (stereo not given)	x	i	x	u	x
CCc1ccc(-c2nc(NC(=O)c3ccc(OCC(=O)Nc4ccc(F)cc4)c(OC)c3)sc2C)cc1	10%	i	u	i	-33%
COc1cc(C(=O)OC2CC3CCC2(C)C3(C)C)ccc1OC(C)=O (stereo not given)	15µM*	i	9%	u	u
O=c1c2[nH]c3ccc(F)cc3c2ncn1CCC1=CCCCC1	-3%	i	u	i	-3%
CCN1CCN(c2nc3ccccc3nc2C(C#N)C(=O)OCc2ccccc2)CC1 (stereo not given)	u	i	18µM*	u	u
CC(C)N1CCc2c(sc(NC(=O)c3ccc4ccccc4c3)c2C(N)=O)C1	9.2µM*	u	1%	u	15µM*
C/C(=N\N)c1c(-c2ccccc2)c2cc(C)ccc2[nH]c1=O	5%	i	7%	i	u
CC(C)=C1C2CCC1C(C(=O)Nc1sc(C)c(-c3ccc(C(C)C)cc3)c1C(N)=O)C2C(=O)O (stereo not given)	33%	u	u	2.1µM*	u
NC(=O)c1ccc(N2CCCCCC2)c([N+](=O)[O-])c1	1%	i	7%	i	-7%
CCCCNC(=O)O[C@@H]1C[C@@H]2CCN3C(=O)CCC[C@H]([C@H]1CC)[C@H]23	10%	i	20%	21µM*!	-12%
O=C(NCc1ccccc1)c1nc(-c2c(F)cccc2F)oc1-c1ccccc1	x	i	x	u	x
COc1ccccc1CCNC(=O)C1CC(=O)N(c2ccccc2F)C1 (stereo not given)	x	i	x	i	x
CC1(c2nnc(-c3ccc(Cl)cc3)o2)CC(c2ccc([N+](=O)[O-])cc2)=NO1 (stereo not given)	25%	i	-3%	u	-25%
O=C1N=C(N2CCCCC2)S/C1=C\c1ccccc1F	-3%	i	u	i	-4%
Cc1cc(C(=O)CCl)c(C)n1-c1ccon1	u	u	18%	u	12µM*
CC(=O)Nc1ccc(NC(=O)C(NC(=O)c2ccc(Cl)cc2)C(C)C)cc1 (stereo not given)	x	i	x	i	x
CN(C)S(=O)(=O)c1cccc(C(=O)OCC(=O)c2c(N)n(C)c(=O)n(C)c2=O)c1	3%	i	0%	i	-13%
SMILES	MCF10A rereplic	KB-3-1 cytotox	ELG1 DNA repair	KB-V1 MDR tox	SW480 rereplic
CC(Oc1cccc(Cl)c1)C(=O)Nc1ccc(N2CCOCC2)cc1N1CCOCC1 (stereo not given)	u	i	u	16µM*	-95%[9.22 µM]
CCc1nonc1NC(=O)c1oc2cc(Br)ccc2c1C	4%	i	u	i	26%
C/C(=C\c1ccccc1F)C(=O)c1c(C)cc(C)[nH]c1=O	-39%	i	-14%	i	-1%
COc1ccc(NC(=O)CCC2CCCCC2)cc1S(=O)(=O)N1CCCCC1	15%	5.2µM*	u	3.3µM*	1%
CCOC(=O)c1c(-c2ccccc2)oc2ccc(N(C(C)=O)S(=O)(=O)c3ccccc3)cc12	x	i	x	i	x
CC(C)N1CCc2c(sc(NC(=O)c3cc(-c4cccs4)nc4ccccc34)c2C(N)=O)C1	18µM*	u	u	i	u
Cc1cc2cc(CN(CCN3CCOCC3)C(=O)Nc3ccccc3F)c(=O)[nH]c2cc1C	-3%	i	u	i	3%
CC(C)c1ccccc1NC(=O)Nc1nnc([C@H]2C[C@H](O)[C@@H](CO)O2)s1	x	0.0012µM*	x	i	x
CC1CCCCN1S(=O)(=O)c1ccc(NC(=O)c2cccs2)cc1 (stereo not given)	21µM*	i	u	u	21%
c1ccc(-c2nnc3sc(CN4CCc5ccccc54)cn23)cc1	-2%	21µM*	-6%	u	0%
O=C(NCc1cccs1)C1Cc2c(-c3ccc(Cl)cc3)ccnc2O1 (stereo not given)	x	2.1µM*	x	u	x
COc1cc(OC)cc(-c2c(-c3cccs3)c3cc(-c4ccc(OC)c(F)c4)ccc3n2C)c1	6%	i	15%	i	u
Cc1nc2ccc(C(=O)NCCCn3ccnc3)cn2c1N(C)CC1CCCCC1	x	i	x	i	x
CC1=C(C(=O)N2CCOCC2)CC(CC(=O)NCC2CCCCC2)C(=O)N1Cc1ccc(C(C)(C)C)cc1 (stereo not given)	x	i	x	i	x
CCOC(=O)c1c(-n2cnnn2)sc2c1CCCC2	3%	i	-10%	i	1%
CSCCC(NC(=O)c1ccc(Cl)c([N+](=O)[O-])c1)C(=O)N1CCN(C/C=C/c2ccccc2)CC1 (stereo not given)	18µM*	i	-1%	i	2%
COc1cccc(N2CCN(C(=S)Nc3cc(C)cc(C)c3)CC2)c1	11µM*	i	0%	u	u
CCC(=O)N1CCc2cc(Br)cc(S(=O)(=O)N3CCN(c4ccc(C)cc4)C(C)C3)c21 (stereo not given)	x	i	x	i	x
Fc1ccccc1NC(=S)Nc1ccc(Br)cc1	16%	i	-6%	u	-1%
Cc1ccc(-n2ncc3c(SCc4ccccn4)ncnc32)c(C)c1	u	u	u	8.2µM*	13%
CCC[C@H]1COCCS(=O)(=O)N1Cc1cccc(F)c1	x	i	x	i	x
